Test results taken from PubChem BioAssay (EPA / NIEHS).
Active and inactive are the calls of the source. The calls were made as follows: active = hit-call score of the fitted dose curve at least 0.9, where 1 is the maximum; inactive = score below 0.9.

Experiments:
[1] = APR_HepG2_NuclearSize_72hr: Apredica 72-hour HepG2 Assay for Nuclear Size (AID 2282925); conditions: high-content imaging, actives raise or lower the signal
Procedure, shortened: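 HepG2; cpd 0.39–200 uM, 10 conc, duplicate; 72 h; DMSO 0.5% v/v; fix 3.7% formaldehyde 30 min RT; Triton permeabilization; Hoechst 2 ug/mL; HCS imaging 20x; nuclear diameter; gain/loss fit vs DMSO.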

[2] = ATG_CRE_CIS: Attagene CIS-FACTORIAL HepG2 Assay for human cAMP Responsive Element (CRE) binding protein 3 (AID 2282926); conditions: HepG2 CRE cis-reporter, Attagene multiplexed mRNA; actives raise or lower the signal
Procedure, shortened: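 HepG2 cells transiently transfected with a multiplexed reporter library (CRE-driven unit among them) were dosed for 24 h. Reporter mRNA was quantified by RT-PCR, fluorescent labelling, HpaI digestion and capillary electrophoresis, with bidirectional fitting against DMSO baseline.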

[3] = biological target: CCAAT/enhancer-binding protein beta (Homo sapiens) (UniProt P17676); test: ATG_C_EBP_CIS: Attagene CIS-FACTORIAL HepG2 Assay for human CCAAT/Enhancer Binding Protein (C/EBP) beta (AID 2282927); conditions: HepG2 Attagene cis-factorial transcription factor reporter; actives raise or lower the signal
Sequence of CCAAT/enhancer-binding protein beta (Homo sapiens) (P17676 whole entry, looked up): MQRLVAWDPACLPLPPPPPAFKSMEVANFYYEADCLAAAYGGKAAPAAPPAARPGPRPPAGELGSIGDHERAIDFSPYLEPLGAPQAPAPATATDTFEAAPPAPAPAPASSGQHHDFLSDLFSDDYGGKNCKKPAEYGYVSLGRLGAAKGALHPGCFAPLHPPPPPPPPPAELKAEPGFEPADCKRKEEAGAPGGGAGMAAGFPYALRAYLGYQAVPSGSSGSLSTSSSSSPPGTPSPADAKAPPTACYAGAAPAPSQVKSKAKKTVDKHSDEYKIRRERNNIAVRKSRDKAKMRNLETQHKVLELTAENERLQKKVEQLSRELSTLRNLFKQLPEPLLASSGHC
Procedure, shortened: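 Changes in reporter mRNA, rather than exogenous chimeric receptor activity, reflect native C/EBP signalling in transfected HepG2 cells dosed for 24 h; transcripts are detected by RT-PCR and capillary electrophoresis.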

[4] = ATG_CMV_CIS: Attagene CIS-FACTORIAL HepG2 Assay for human CMV (Internal Marker) (AID 2282928); conditions: HepG2 CMV promoter reporter, transcription factor profiling; actives raise or lower the signal;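 also: endpoint acts as a background internal control marker rather than a target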
Procedure, shortened: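 After transient transfection of HepG2 with reporter transcription units driven by cis-regulatory promoters, cells receive test chemical for 24 h. Labeled reporter amplicons, digested with HpaI, are sized and quantified by capillary electrophoresis against DMSO.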

[5] = ATG_DR4_LXR_CIS: Attagene CIS-FACTORIAL HepG2 Assay for human Liver X Receptor (LXR), DR4 submotif (AID 2282929); conditions: HepG2 Attagene DR4 cis-reporter, mRNA transcription; actives raise or lower the signal
Procedure, shortened: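 HepG2 cells transiently transfected with cis-promoter-driven multiplexed reporter units (DR4 element) were dosed for 24 h. Reporter mRNA was quantified by RT-PCR, fluorescent primer extension, HpaI digestion and capillary electrophoresis; bidirectional fitting versus DMSO baseline.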

[6] = biological target: Aryl hydrocarbon receptor (Homo sapiens) (UniProt P35869); test: ATG_Ahr_CIS: Attagene CIS-FACTORIAL HepG2 Assay for human Aryl Hydrocarbon Receptor (Ahr) (AID 2282930); conditions: HepG2 AhR cis-factorial reporter transcription; actives raise or lower the signal
Sequence of Aryl hydrocarbon receptor (Homo sapiens) (P35869 whole entry, looked up): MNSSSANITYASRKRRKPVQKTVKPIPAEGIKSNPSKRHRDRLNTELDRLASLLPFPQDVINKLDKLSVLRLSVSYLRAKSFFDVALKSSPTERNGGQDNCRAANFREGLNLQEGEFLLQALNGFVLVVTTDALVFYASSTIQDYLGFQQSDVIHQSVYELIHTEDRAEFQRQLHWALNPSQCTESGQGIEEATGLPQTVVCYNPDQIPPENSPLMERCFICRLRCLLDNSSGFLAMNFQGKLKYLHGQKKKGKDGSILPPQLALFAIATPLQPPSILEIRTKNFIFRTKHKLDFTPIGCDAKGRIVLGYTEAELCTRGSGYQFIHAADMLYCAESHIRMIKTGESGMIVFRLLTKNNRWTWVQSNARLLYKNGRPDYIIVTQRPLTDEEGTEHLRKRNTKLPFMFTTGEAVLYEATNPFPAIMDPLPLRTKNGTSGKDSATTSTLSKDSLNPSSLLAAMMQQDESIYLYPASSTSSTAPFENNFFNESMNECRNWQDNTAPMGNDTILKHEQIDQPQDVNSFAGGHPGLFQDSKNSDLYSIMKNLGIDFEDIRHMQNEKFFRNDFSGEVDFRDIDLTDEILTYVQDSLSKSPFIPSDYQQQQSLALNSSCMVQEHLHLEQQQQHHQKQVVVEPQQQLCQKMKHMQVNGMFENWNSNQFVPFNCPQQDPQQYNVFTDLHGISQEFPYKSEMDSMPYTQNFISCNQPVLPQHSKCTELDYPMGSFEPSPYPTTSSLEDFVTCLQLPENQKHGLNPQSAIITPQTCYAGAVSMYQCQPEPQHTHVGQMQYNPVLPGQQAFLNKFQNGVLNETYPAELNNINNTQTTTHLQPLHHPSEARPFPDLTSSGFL
Procedure, shortened: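 HepG2, transient MRTU (cis) transfection, 24 h exposure. RNA → cDNA → PCR → 6-FAM primer extension → HpaI 2 h 37 C → CE. Fit: bidirectional, DMSO baseline.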

[7] = ATG_BRE_CIS: Attagene CIS-FACTORIAL HepG2 Assay for human Bone Morphogenetic Protein (BMP) Response Element (BRE) (AID 2282933); conditions: HepG2 BMP response element reporter, Attagene transcription factor profiling; actives raise or lower the signal
Procedure, shortened: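 Endogenous transcription factor activity read in transiently transfected HepG2 cells after 24 h chemical exposure. Bidirectional curve fitting against DMSO; readout is reporter transcript level by RT-PCR with capillary electrophoresis of labelled products.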

[8] = biological target: Transcription factor E2F1 (Homo sapiens) (UniProt Q01094); test: ATG_E2F_CIS: Attagene CIS-FACTORIAL HepG2 Assay for human E2F Transcription Factor 1 (AID 2282935); conditions: HepG2 Attagene cis-reporter, E2F reporter RNA transcripts; actives raise or lower the signal
Sequence of Transcription factor E2F1 (Homo sapiens) (Q01094 whole entry, looked up): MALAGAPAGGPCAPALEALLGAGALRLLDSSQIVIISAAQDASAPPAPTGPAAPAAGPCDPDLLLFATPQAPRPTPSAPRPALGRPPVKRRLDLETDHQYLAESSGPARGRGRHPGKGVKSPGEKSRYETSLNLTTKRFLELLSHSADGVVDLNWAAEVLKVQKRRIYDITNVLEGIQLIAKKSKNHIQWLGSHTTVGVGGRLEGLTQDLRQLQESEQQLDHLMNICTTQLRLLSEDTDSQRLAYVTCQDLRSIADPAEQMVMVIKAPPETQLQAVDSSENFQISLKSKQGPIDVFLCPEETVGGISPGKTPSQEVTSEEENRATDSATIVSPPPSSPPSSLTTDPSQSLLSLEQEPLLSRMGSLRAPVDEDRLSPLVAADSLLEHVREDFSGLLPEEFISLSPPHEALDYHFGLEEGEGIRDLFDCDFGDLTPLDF
Procedure, shortened: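 Cis-element reporter mRNA induction in transiently transfected HepG2, 24 h exposure. Activity fitted in both directions relative to DMSO negative control.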

[9] = ATG_E_Box_CIS: Attagene CIS-FACTORIAL HepG2 Assay for human Enhancer Box (E-box) (AID 2282936); conditions: HepG2 E-box cis-reporter transcription, actives raise or lower the signal
Procedure, shortened: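 Cells: HepG2 (human liver), transient MRTU transfection. Exposure 24 h. RNA → oligo(dT) RT → PCR → 6-FAM label → HpaI → CE. Activity fitted both directions relative to DMSO.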

[10] = ATG_M_61_CIS: Attagene CIS-FACTORIAL HepG2 Assay for M61 Transcription Factor (Internal Marker) (AID 2282937); conditions: HepG2 Attagene CIS-FACTORIAL M61 internal marker reporter; actives raise or lower the signal
Procedure, shortened: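 HepG2 cells transiently transfected with cis-element-driven multiple reporter transcription units, dosed for 24 h. Reporter mRNA measured by RT-PCR, 6-FAM primer-extension labelling, HpaI digestion and capillary electrophoresis; bidirectional fit versus DMSO baseline.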

[11] = ATG_EGR_CIS: Attagene CIS-FACTORIAL HepG2 Assay for human Early Growth Response 1 (EGR1) (AID 2282938); conditions: HepG2 Attagene CIS-FACTORIAL EGR reporter mRNA; actives raise or lower the signal
Procedure, shortened: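 HepG2 cells transiently transfected with cis-promoter-driven multiplexed reporter transcription units; reporter mRNA measured 24 h after compound dosing by RT-PCR, 6-FAM primer extension, HpaI digestion and capillary electrophoresis. Bidirectional fit versus DMSO baseline.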

[12] = ATG_M_19_CIS: Attagene CIS-FACTORIAL HepG2 Assay for M19 Transcription Factor (Internal Marker) (AID 2282939); conditions: HepG2 Attagene CIS-FACTORIAL M19 internal marker reporter; actives raise or lower the signal
Procedure, shortened: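 Internal marker readout, fitted in both directions against DMSO, from HepG2 cells carrying transfected cis-element reporter constructs; RT-PCR and capillary electrophoresis of reporter mRNA after 24 h exposure.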

[13] = ATG_ERE_CIS: Attagene CIS-FACTORIAL HepG2 Assay for Estrogen Response Element (ERE) (AID 2282940); conditions: HepG2 ERE cis-reporter, Attagene RNA transcript; actives raise or lower the signal
Procedure, shortened: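 After 24 h compound treatment, RNA from transfected HepG2 cells was reverse-transcribed, reporter cDNA PCR-amplified, FAM-labelled, HpaI-cut and resolved by capillary electrophoresis. ERE-driven cis reporter transcripts reflect endogenous factors; gain or loss scored against DMSO.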

[14] = ATG_Ets_CIS: Attagene CIS-FACTORIAL HepG2 Assay for human Erythroblast Transformation Specific (ETS) (AID 2282941); conditions: HepG2 ETS cis-reporter transcription, actives raise or lower the signal
Procedure, shortened: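 Human HepG2 hepatoma cells were transiently transfected with promoter-driven reporter constructs and treated for 24 hours. Reporter transcripts were quantified by RT-PCR with fluorescent primer extension; bidirectional curve fitting used DMSO as reference.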

[15] = biological target: Hepatocyte nuclear factor 3-beta (Homo sapiens) (UniProt Q9Y261); test: ATG_FoxA2_CIS: Attagene CIS-FACTORIAL HepG2 Assay for human Forkhead box A2 (FOXA2) (AID 2282942); conditions: HepG2 cis-reporter transcription factor activity, 24 h; actives raise or lower the signal
Sequence of Hepatocyte nuclear factor 3-beta (Homo sapiens) (Q9Y261 whole entry, looked up): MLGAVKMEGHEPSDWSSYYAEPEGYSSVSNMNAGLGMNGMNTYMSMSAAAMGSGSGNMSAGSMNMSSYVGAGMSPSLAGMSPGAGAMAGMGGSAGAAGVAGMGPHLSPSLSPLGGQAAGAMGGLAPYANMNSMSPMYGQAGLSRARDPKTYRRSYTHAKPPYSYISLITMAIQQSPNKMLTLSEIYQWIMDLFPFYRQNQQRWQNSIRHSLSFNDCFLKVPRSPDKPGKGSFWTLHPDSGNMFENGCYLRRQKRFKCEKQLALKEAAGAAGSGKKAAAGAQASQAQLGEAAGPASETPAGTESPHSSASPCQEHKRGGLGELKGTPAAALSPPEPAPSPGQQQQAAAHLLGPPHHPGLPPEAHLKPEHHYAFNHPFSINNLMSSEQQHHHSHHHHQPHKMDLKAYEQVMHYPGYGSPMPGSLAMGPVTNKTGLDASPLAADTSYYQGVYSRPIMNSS
Procedure, shortened: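 HepG2 cells transiently transfected with multiple cis-regulated reporter transcription units, dosed for 24 h. Reporter mRNA measured by RT-PCR, 6-FAM labelling, HpaI digestion and capillary electrophoresis; bidirectional fitting against DMSO baseline.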

[16] = ATG_FoxO_CIS: Attagene CIS-FACTORIAL HepG2 Assay for human Forkhead box O (FoxO) (AID 2282943); conditions: HepG2 Attagene cis-reporter, FoxO element, mRNA; actives raise or lower the signal
Procedure, shortened: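 Human hepatoma HepG2 cells carry transiently introduced reporter transcription units controlled by cis promoter elements. Chemical treatment lasted 24 h, and mRNA signal was compared with DMSO.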

[17] = ATG_GATA_CIS: Attagene CIS-FACTORIAL HepG2 Assay for human GATA Binding Protein (AID 2282944); conditions: HepG2 GATA cis-element reporter, Attagene multiplex mRNA; actives raise or lower the signal
Procedure, shortened: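 Reporter transcripts from a GATA cis-regulated unit, among multiplexed reporters in transfected HepG2 cells, were measured by RT-PCR with capillary electrophoresis after 24 h dosing. Induction or loss scored relative to DMSO.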

[18] = biological target: Retinoic acid receptor alpha (Homo sapiens) (UniProt P10276); test: ATG_DR5_RAR_CIS: Attagene CIS-FACTORIAL HepG2 Assay for human Retinoic Acid Receptor Alpha (RARE), DR5 submotif (AID 2282934); conditions: HepG2 Attagene cis-factorial RARE DR5 reporter, mRNA; actives raise or lower the signal
Sequence of Retinoic acid receptor alpha (Homo sapiens) (P10276 whole entry, looked up): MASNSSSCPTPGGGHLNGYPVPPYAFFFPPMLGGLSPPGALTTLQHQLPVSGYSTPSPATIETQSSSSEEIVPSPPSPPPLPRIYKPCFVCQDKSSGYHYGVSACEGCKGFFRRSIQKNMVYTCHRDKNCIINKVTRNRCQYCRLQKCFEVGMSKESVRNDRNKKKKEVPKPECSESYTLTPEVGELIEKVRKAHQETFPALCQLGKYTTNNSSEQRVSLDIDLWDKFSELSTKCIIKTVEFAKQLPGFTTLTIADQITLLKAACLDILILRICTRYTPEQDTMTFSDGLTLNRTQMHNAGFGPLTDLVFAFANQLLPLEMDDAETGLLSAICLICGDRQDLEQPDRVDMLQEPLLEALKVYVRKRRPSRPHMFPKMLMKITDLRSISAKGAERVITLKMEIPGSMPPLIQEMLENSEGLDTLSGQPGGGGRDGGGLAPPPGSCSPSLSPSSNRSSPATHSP
Procedure, shortened: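 HepG2, transient cis-reporter transfection, 24 h exposure. mRNA readout: RT-PCR, FAM label, HpaI cut, capillary electrophoresis. DMSO baseline, gain/loss fitting.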

[19] = ATG_AP_2_CIS: Attagene CIS-FACTORIAL HepG2 Assay for human Activator Protein 2 (AP-2) (AID 2282932); conditions: HepG2 AP-2 cis-reporter, Attagene transcription factor profiling; actives raise or lower the signal
Procedure, shortened: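 HepG2, transient MRTU transfection, cis-regulated reporters; 24 h compound exposure; RNA isolated, RT-PCR, 6-FAM labelling, HpaI digest, CE fluorescence. DMSO = negative control/baseline, bidirectional fit.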

Measured: AC50

Cc1ccccc1Cl
not listed: [18] | [19]
inactive: all other assays above

CN1CCCC1=O
not listed: [6] | [19]
inactive: all other assays above

COc1cccc2c1C(=O)c1c(O)c3c(c(O)c1C2=O)C[C@@](O)(C(=O)CO)C[C@@H]3O[C@H]1C[C@H](N)[C@H](O)[C@H](C)O1
active: [4] 1.19 µM | [5] 0.957 µM | [19] 3.75 µM | [9] 1.85 µM | [11] 2.04 µM | [16] 0.543 µM
not listed: [6]
inactive: all other assays above

Oc1ccc2c(c1)OC[C@@H](N1CCC(O)(c3ccc(F)cc3)CC1)[C@H]2O
active: [7] 62.1 µM | [11] 50 µM
not listed: [6] | [19]
inactive: all other assays above

CCCCCCOCCO
not listed: [6]
inactive: all other assays above

Cc1c(C(=O)O)c(O)cc2c1C(=O)c1c(O)c([C@@H]3O[C@H](CO)[C@@H](O)[C@H](O)[C@H]3O)c(O)c(O)c1C2=O
not listed: [6] | [19]
inactive: all other assays above

CCNc1cccc(C)c1
not listed: [6] | [7]
inactive: all other assays above

CC(=O)OCCOCCOCCOC(C)=O
not listed: [6] | [19]
inactive: all other assays above
